Results published in PubChem BioAssay (NCI).
This is part of a sample that, as a whole, favours compounds with a hit. Of some 83,000 tested, about 20% had one in any assay.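 Assay: single dose, 48 h. Readout: percent growth (0 = no net growth; negative = cell death). Active: <10.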 Activity calls are given as the source filed them.

How the values were obtained:
Assay in all cases: NCI-60 one-dose screen, 48 h (100 = growth as untreated, 0 = no growth, -100 = all killed)
Conditions in all cases: 10 µM unless noted
EKVX NSCLC = system: EKVX NSCLC
SN12C renal = system: SN12C renal
UO-31 renal = system: UO-31 renal
TK-10 renal = system: TK-10 renal
ACHN renal = system: ACHN renal
CAKI-1 renal = system: CAKI-1 renal
A498 renal = system: A498 renal
CCRF-CEM leukemia = system: CCRF-CEM leukemia
MOLT-4 leukemia = system: MOLT-4 leukemia
SR leukemia = system: SR leukemia

Measured: growth

CCOc1cc(C(C)(C)C)ccc1C1=N[C@H](c2ccc(Cl)cc2)[C@H](c2ccc(Cl)cc2)N1C(=O)N1CCN(CC#Cc2cccc3c2CN([C@@H]2CCC(=O)NC2=O)C3=O)CC1
active: UO-31 renal 5.26% | CAKI-1 renal 7.99% | CCRF-CEM leukemia -4.36% | MOLT-4 leukemia -13.3% | SR leukemia 9.99%
inactive: EKVX NSCLC 48.4% | SN12C renal 24.4% | TK-10 renal 49% | ACHN renal 23.6% | A498 renal 14.1%

COc1cc(C2NC(c3ccc(Cl)cc3)C(C)C(=NC(=O)c3cnccn3)C2C)cc(OC)c1OC (stereo not given)
inactive: EKVX NSCLC 99.3% | SN12C renal 107% | UO-31 renal 83% | TK-10 renal 103% | ACHN renal 102% | CAKI-1 renal 84.7% | A498 renal 112% | CCRF-CEM leukemia 92.4% | MOLT-4 leukemia 85.3% | SR leukemia 106%

Cc1cc(C)c2c(c1)N1OC(C2)C[C@H]1/C=C/c1ccccc1 (stereo not given in full)
inactive: EKVX NSCLC 90% | SN12C renal 92.2% | UO-31 renal 79.1% | TK-10 renal 108% | ACHN renal 112% | CAKI-1 renal 85.6% | A498 renal 99.9% | CCRF-CEM leukemia 92.9% | MOLT-4 leukemia 77.7% | SR leukemia 83.2%

COc1ccc(/C=C2\NC(=S)NC2=O)cc1
inactive: EKVX NSCLC 101% | SN12C renal 101% | UO-31 renal 73.6% | TK-10 renal 113% | ACHN renal 94% | CAKI-1 renal 98.7% | A498 renal 89% | CCRF-CEM leukemia 105% | MOLT-4 leukemia 110% | SR leukemia 110%

COc1cc(OC)c2sc(-c3ccc(-n4cncc4-c4ccc(N)cc4)cc3)nc2c1
active: A498 renal -3.9%
inactive: EKVX NSCLC 70.3% | SN12C renal 76.1% | UO-31 renal 49.2% | TK-10 renal 70% | ACHN renal 79.7% | CAKI-1 renal 76.4% | CCRF-CEM leukemia 60.5% | MOLT-4 leukemia 46.9% | SR leukemia 68.3%

CC(C)[C@]12O[C@H]1[C@@H]1O[C@]13[C@]1(O[C@H]1C[C@H]1C4=C(CC[C@@]13C)C(=O)OC4)[C@@H]2OC(=O)CN(C)C
active: EKVX NSCLC -26.9% | UO-31 renal -5.89% | TK-10 renal 4.34% | ACHN renal 9.59% | CAKI-1 renal -48.5% | A498 renal -36.4% | MOLT-4 leukemia -11.7% | SR leukemia -2.85%
inactive: SN12C renal 29.1% | CCRF-CEM leukemia 12.4%

O=C(Nc1ncc([N+](=O)[O-])s1)c1cccc([N+](=O)[O-])c1
active: A498 renal 5.48%
inactive: EKVX NSCLC 37.9% | SN12C renal 51.1% | UO-31 renal 63.4% | TK-10 renal 23.4% | ACHN renal 59% | CAKI-1 renal 40.4% | CCRF-CEM leukemia 33% | MOLT-4 leukemia 27.8% | SR leukemia 39.3%

O=C(Nc1nc2ccccc2s1)c1cc(-c2ccc(F)cc2)n2nc(-c3ccccc3)cc2n1
active: A498 renal -9.36%
inactive: EKVX NSCLC 68.8% | SN12C renal 57.5% | UO-31 renal 51.4% | TK-10 renal 129% | ACHN renal 13.5% | CAKI-1 renal 53.2% | CCRF-CEM leukemia 21.6% | MOLT-4 leukemia 61.9% | SR leukemia 18.6%

COc1ccc2[nH]cc(/C=C3/C(=O)Nc4ccc(F)cc43)c2c1
inactive: EKVX NSCLC 77.2% | SN12C renal 78.2% | UO-31 renal 73.1% | TK-10 renal 104% | ACHN renal 68.4% | CAKI-1 renal 62.4% | A498 renal 76% | CCRF-CEM leukemia 63.2% | MOLT-4 leukemia 61.6% | SR leukemia 83.2%

COc1ccc2c(c1)[nH]c(=O)c1c3cc(OC)c(OC)cc3cn21
active: CAKI-1 renal -9.25% | CCRF-CEM leukemia -83.5% | MOLT-4 leukemia 7.2%
inactive: EKVX NSCLC 36.9% | SN12C renal 35.6% | UO-31 renal 35.1% | TK-10 renal 27.1% | ACHN renal 24.7% | A498 renal 34.4% | SR leukemia 64.9%

C=C(C)[C@@H]1C/C=C(/C=O)CC[C@@H]2O[C@@]2(C)CC/C=C(\C)CC1
active: CAKI-1 renal 8.5%
inactive: EKVX NSCLC 69.8% | SN12C renal 116% | UO-31 renal 122% | TK-10 renal 114% | ACHN renal 100% | A498 renal 124% | CCRF-CEM leukemia 137% | MOLT-4 leukemia 133% | SR leukemia 125%

Cc1cc(C(C)(C)C)cc(C)c1CC1=NCCN1
inactive: EKVX NSCLC 89% | SN12C renal 111% | UO-31 renal 93% | TK-10 renal 113% | ACHN renal 92.8% | CAKI-1 renal 85.4% | A498 renal 117% | CCRF-CEM leukemia 103% | MOLT-4 leukemia 93.5% | SR leukemia 94.3%

Fc1ccc(-c2nc(Nc3ccc(-c4nc5ccccc5[nH]4)cc3)nc(N3CCOCC3)n2)cc1
active: EKVX NSCLC -91.3% | SN12C renal -79.5% | UO-31 renal -87.6% | TK-10 renal -94.4% | ACHN renal -90.6% | CAKI-1 renal -93.6% | A498 renal -81.5% | CCRF-CEM leukemia -91.5% | MOLT-4 leukemia -91.6% | SR leukemia -83.3%

CN1CCN(Cc2ccc(NC(=O)c3[nH]ncc3Nc3ccnc4ccnn34)cc2)CC1
inactive: EKVX NSCLC 100% | SN12C renal 35.1% | UO-31 renal 71.1% | TK-10 renal 103% | ACHN renal 66.4% | CAKI-1 renal 75.4% | A498 renal 74.4% | CCRF-CEM leukemia 54.6% | MOLT-4 leukemia 45.5% | SR leukemia 16%

Nc1nc(N)c([N+](=O)[O-])c(=O)[nH]1
inactive: EKVX NSCLC 121% | SN12C renal 105% | UO-31 renal 80.8% | TK-10 renal 94.6% | ACHN renal 98.7% | CAKI-1 renal 104% | A498 renal 97.9% | CCRF-CEM leukemia 93.1% | MOLT-4 leukemia 111% | SR leukemia 106%

COc1cc(NC(=O)c2cc3ccccc3cc2O)c(OC)cc1Cl
active: EKVX NSCLC 9.25% | UO-31 renal -25.8% | ACHN renal 3.75% | CAKI-1 renal -2.48% | CCRF-CEM leukemia -17.4% | MOLT-4 leukemia -18.8% | SR leukemia 1.88%
inactive: SN12C renal 10.2% | TK-10 renal 22.6% | A498 renal 25.4%

Cc1cc(C(=O)O)c(C)cc1C(=O)O
inactive: EKVX NSCLC 122% | SN12C renal 106% | UO-31 renal 73.5% | TK-10 renal 115% | ACHN renal 112% | CAKI-1 renal 102% | A498 renal 103% | CCRF-CEM leukemia 101% | MOLT-4 leukemia 87.7% | SR leukemia 105%

CCC(CC)NCCCCCNc1cc(OC)cc2cccnc12
inactive: EKVX NSCLC 104% | SN12C renal 87.2% | UO-31 renal 71.2% | TK-10 renal 83.5% | ACHN renal 94.8% | CAKI-1 renal 97.2% | A498 renal 72.7% | CCRF-CEM leukemia 114% | MOLT-4 leukemia 98.1% | SR leukemia 109%

N#Cc1c(N2CCOCC2)nc2sc3cc(Cl)ccc3n2c1=N
inactive: EKVX NSCLC 91.1% | SN12C renal 99.8% | UO-31 renal 63.3% | TK-10 renal 160% | ACHN renal 98.3% | CAKI-1 renal 111% | A498 renal 121% | CCRF-CEM leukemia 126% | MOLT-4 leukemia 109% | SR leukemia 108%

CCOc1cccc(C2CC(=O)Nc3cc4c(cc32)OCO4)c1 (stereo not given)
inactive: EKVX NSCLC 83.8% | SN12C renal 104% | UO-31 renal 68.6% | TK-10 renal 86.2% | ACHN renal 89.7% | CAKI-1 renal 64% | A498 renal 66.5% | CCRF-CEM leukemia 72.7% | MOLT-4 leukemia 78.2% | SR leukemia 57.5%

O=C(Nc1ccc(Cl)cc1)Nc1ccc(Nc2nncc3ccccc23)cc1
active: MOLT-4 leukemia -1.61%
inactive: EKVX NSCLC 20.6% | SN12C renal 26.4% | UO-31 renal 19% | TK-10 renal 32% | ACHN renal 22.4% | CAKI-1 renal 20.6% | A498 renal 24.5% | CCRF-CEM leukemia 13.1% | SR leukemia 17.5%

COc1ccc(-c2nn(-c3cccc(Cl)c3)cc2C2CC(c3ccccc3)=NN2C(C)=O)cc1 (stereo not given)
inactive: EKVX NSCLC 67.6% | SN12C renal 69.7% | UO-31 renal 58.9% | TK-10 renal 62.8% | ACHN renal 15.1% | CAKI-1 renal 53% | A498 renal 56.9% | CCRF-CEM leukemia 83% | MOLT-4 leukemia 93.9% | SR leukemia 75.6%

CC(C)c1ccc(C(=O)Nc2sc3c(CN(C)C)c(O)ccc3c2C(N)=O)cc1
inactive: EKVX NSCLC 86.7% | SN12C renal 55.9% | UO-31 renal 34.1% | TK-10 renal 97.4% | ACHN renal 61.3% | CAKI-1 renal 79.6% | A498 renal 82.5% | MOLT-4 leukemia 15.2%
active: CCRF-CEM leukemia -17.9% | SR leukemia -2.24%

COc1ccc(-c2cc(C(=O)Nc3nc4cc(C)c(C)cc4s3)nc3cc(-c4ccccc4)nn23)cc1OC
inactive: EKVX NSCLC 107% | SN12C renal 107% | UO-31 renal 103% | TK-10 renal 125% | ACHN renal 106% | CAKI-1 renal 91.3% | A498 renal 129% | CCRF-CEM leukemia 84.2% | MOLT-4 leukemia 98.7% | SR leukemia 62.8%

O=C1Nc2ccc(F)cc2/C1=C/c1nc(-c2ccc(F)cc2)n2ccccc12
inactive: EKVX NSCLC 104% | SN12C renal 98.9% | UO-31 renal 93.4% | TK-10 renal 120% | ACHN renal 94% | CAKI-1 renal 101% | CCRF-CEM leukemia 103% | MOLT-4 leukemia 103% | SR leukemia 52.9%
active: A498 renal -13.9%

O=C(CCc1nnc(Cn2ccnc2)o1)c1nc2ccccc2[nH]1
inactive: EKVX NSCLC 99.2% | SN12C renal 98.5% | UO-31 renal 92% | TK-10 renal 110% | ACHN renal 107% | CAKI-1 renal 110% | A498 renal 101% | CCRF-CEM leukemia 101% | MOLT-4 leukemia 92.8% | SR leukemia 87.7%

CC(=O)Nc1ccc2c(c1)Cc1c(F)c(F)c(F)c(F)c1-2
inactive: EKVX NSCLC 70.3% | SN12C renal 90.2% | UO-31 renal 58.1% | TK-10 renal 84.7% | ACHN renal 87.5% | CAKI-1 renal 86.6% | A498 renal 69.1% | CCRF-CEM leukemia 58.9% | MOLT-4 leukemia 99.4% | SR leukemia 52%
